DT40 TDP1 CPT: growth inhibition of DT40 Tdp1-/-;hTDP1 cells with camptothecin (screen for TDP1 inhibitors); chicken DT40 Tdp1-/-;hTDP1 cells + 20 nM CPT, ATP luminescence, 48 h; Potency, µM (series often up to 46.2 µM), inactives show at the top dose activity change, negative = growth inhibition, usual class: inhibitors; hit rate 12% among 420,000; AID 686979; further: nearly all actives have a fitted effect of over 55% in size
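Chicken DT40 Tdp1-/- cells complemented with human TDP1, 400 cells/well, exposed to compounds plus 20 nM camptothecin for at least 48 h at 37 C; viability read as ATP content by CellTiter-Glo luminescence.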
TDP1 inh: TDP1 (human) enzyme inhibition | Potency, µM (doses to about 130 µM), without a hit: top-dose activity change, negative = inhibition, usual class: inhibitors | hit rate 0.28% among 350,000 | AID 485290 | Q9NUW8 | recombinant TDP1, AlphaScreen DNA substrate cleavage; further: nearly all actives have a fitted effect of over 40% in size
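Tdp1 1 nM final; 15 min RT w/ cpd; substrate 15 nM, 5 min; beads 10 ug/ml, 10 min; AlphaScreen read. Neg ctrl: no enzyme.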
VDR inhibitor: blocks the human vitamin D receptor. hit rate 0.93% among 400,000. Potency, µM, for inactives: max response, negative = inhibition, usual class: inhibitors. VDR-SRC2-3 peptide fluorescence polarization, 2 h. AID 504847
Target sequence (P11473 whole entry, looked up): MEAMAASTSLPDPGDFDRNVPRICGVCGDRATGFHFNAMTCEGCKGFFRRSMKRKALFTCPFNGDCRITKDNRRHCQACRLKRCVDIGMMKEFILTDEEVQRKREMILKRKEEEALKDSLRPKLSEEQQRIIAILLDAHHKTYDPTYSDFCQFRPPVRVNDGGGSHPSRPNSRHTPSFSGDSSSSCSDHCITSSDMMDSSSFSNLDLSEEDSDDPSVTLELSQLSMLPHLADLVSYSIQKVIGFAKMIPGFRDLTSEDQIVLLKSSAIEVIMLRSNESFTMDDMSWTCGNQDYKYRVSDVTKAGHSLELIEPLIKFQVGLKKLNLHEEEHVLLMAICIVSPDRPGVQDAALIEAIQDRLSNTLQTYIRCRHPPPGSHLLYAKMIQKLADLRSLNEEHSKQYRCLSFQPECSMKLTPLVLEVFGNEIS
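Inhibition of the VDR/SRC2-3 peptide interaction is quantified by fluorescence polarization. Compounds (23 nl, pintool) incubate with the reagents for 2 hours at ambient room temperature.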
DT40 TDP1 no CPT: qHTS for Inhibitors of human tyrosyl-DNA phosphodiesterase 1 (TDP1): qHTS in cells in absence of CPT | hit rate 15% among 420,000 | Potency, µM (highest dose often 46.2 µM), without a hit: top-dose activity change, negative = growth inhibition, most hits filed as inhibitors | AID 686978, 2013 | DT40 Tdp1-/- hTDP1 cells, no CPT, ATP luminescence, 48 h; further: nearly all actives have a fitted effect of over 55% in size
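Compound effects on proliferation are scored in DT40 Tdp1-/-;hTDP1 cells in the absence of CPT. ATP levels (CellTiter-Glo luminescence) are recorded after a ≥48 hr, 37 °C incubation.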
PLK1 PBD block: PLK1 (human) polo-box domain binding inhibition; hit rate 2.8% among 360,000; AID 720504; Potency, µM, inactives show max response, negative = inhibition, most hits filed as inhibitors; P53350; Plk1 PBD binding of FITC phosphopeptide, fluorescence polarization; further: series mostly up to about 57 µM; nearly all actives have a fitted effect of over 65% in size
KAT2A inh: inhibitors of human GCN5L2 histone acetyltransferase; Potency, µM (top dose mostly 58.9 µM), without a hit: at the highest dose activity change, negative = inhibition, most hits filed as inhibitors; AID 504327; hit rate 0.21% among 390,000; GCN5L2 HAT assay, ThioGlo1 CoA-SH fluorescence; Q92830
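GCN5L2 (20 nM) in 50mM HEPES pH 7.5, 0.1mM EDTA, 0.01% Tween-20 preincubated 15 min with compounds at room temperature. Reaction started with H3(1-25) 75uM, acetyl-CoA 70uM, ThioGlo1 50uM; CoA-thiol fluorescence (Ex340/Em540) read at 0 and 20 min.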
Active calls of the source: *; ? = inconclusive; · = no result shown; [ ] = dose if it differs, or a comment. An excerpt weighted towards active compounds, which were near 18% of everything screened. The call rests on the fitted dose curve; in most records, active means well fitted curve in the direction sought with a large enough effect; inconclusive means small, poorly fitted or top-dose-only effect, or another doubt; inactive means no such curve, though single readings can be large; an effect the other way counts as inactive or inconclusive. On the % scale 0 is the no-effect control and ±100 the full control effect; potency means the concentration at half of the fitted maximal effect.

SMILES	DT40 TDP1 CPT	TDP1 inh	VDR inhibitor	DT40 TDP1 no CPT	PLK1 PBD block	KAT2A inh
CCCN1C=CC(=C2C(=O)c3ccccc3C2=O)C=C1	8.2µM*	0%	-5%	5.2µM*	-1%	-7%
O=S(=O)(c1ccc(N2CC=C(c3ccccc3)CC2)nc1)N1CCCC1	16µM*	-2%	?	18µM*	-4%	-30%
Cc1ccccc1Cn1nc(C)c(NC(=O)c2cc(-c3ccco3)on2)c1C	-30%	5%	3%	?	-6%	-15%
COc1ccc(OC)c(S(=O)(=O)Nc2cccc(-c3ccc(N4CCCCC4)nn3)c2)c1	-3%	-2%	-25%	-28%	·	-30%
O=c1c(-c2ccco2)[n+]([O-])c2ccccc2n1OCc1c(F)cccc1F	5%	-5%	18%	?	?	-18%
COc1ccc(OC)c(/C=C/c2ccnc3ccccc23)c1	3.7µM*	·	-9%	4.6µM*	2%	·
C[C@@H]1CCCCO[C@H](CN(C)C(=O)Nc2ccc(F)cc2)[C@@H](C)CN([C@H](C)CO)C(=O)c2cc(N(C)C)ccc2O1	?	·	·	?	-17%	·
CC1(C(=O)NCc2ccccc2)CN(S(C)(=O)=O)CC(=O)N1C1CC1 (configuration not stated)	12%	·	·	6%	8%	·
O=C(NCCOc1nc(N2CCCCC2)nc(N2CCCCC2)n1)Nc1ccccc1	?	3%	-13%	23µM*	-7%	-23%
CN1CCc2c(sc(NC(=O)c3ccc([N+](=O)[O-])o3)c2C(N)=O)C1	1.6µM*	9%	3%	3.7µM*	-1%	-29%
COC(=O)[C@@]12C[C@@H](CC(=O)NCc3cccs3)C(=O)N(Cc3ccccc3)C1=CCC(C)(C)C2	?	·	·	?	-5%	·
O=C(CN1C(=O)C2(SCC(=O)N2c2ccccc2)c2ccccc21)Nc1ccccc1C(F)(F)F (configuration not stated)	23µM*	-3%	8%	?	·	1%
CCOC(=O)c1c(NC(=O)COC(=O)CNC(=O)c2ccco2)sc(C(C)=O)c1C	-26%	2%	-2%	-9%	-7%	-4%
Cn1c(=O)c2c(ncn2Cc2ccccc2)n(C)c1=O	?	2%	-25%	-29%	27µM*	2%
Brc1cccc(OCCCCN2CCCCC2)c1	4%	-4%	-8%	?	-2%	1%
CC(=O)NCCN1C(=O)S/C(=C\c2cccs2)C1=O	5%	5%	19%	-9%	?	-19%
O=c1[nH]nc(Br)c(=O)n1C(c1ccccc1)c1ccccc1	21µM*	·	3%	?	-2%	·
CCOc1ccc(S(=O)(=O)N2CCCCC2)cc1NC(=O)Cc1ccc(OC)cc1	?	·	·	?	-3%	·
Cc1nc(NCC2CCCO2)[nH]c(=O)c1CCC(C)C (configuration not stated)	-19%	7%	-7%	-27%	-10%	2%
c1ccc2c(c1)[nH]c1c(N3CCC4(CC3)OCCO4)ncnc12	16µM*	3%	-4%	7.3µM*	1%	-6%
CN(C)Cc1nc(-c2cn(C)c3ccccc23)no1	·	13%	13%	·	·	?
CC(=O)N1CCc2c(sc3c2c(=O)n(Cc2ccccc2)c(=O)n3Cc2ccccc2Cl)C1	?	6%	2%	23µM*	·	-12%
CCCCC(CC)COCC1CO1 (configuration not stated)	·	12%	·	·	·	·
CCOC(=O)c1nnc(-c2ccc(C)cc2)nc1Oc1ccc(Cl)cc1Cl	?	2%	?	16µM*	-15%	-10%
CNC(=O)CSc1nc2cc(S(=O)(=O)Nc3ccc(OC)cc3)ccc2o1	-6%	·	4%	-8%	-9%	·
SMILES	DT40 TDP1 CPT	TDP1 inh	VDR inhibitor	DT40 TDP1 no CPT	PLK1 PBD block	KAT2A inh
O=C(CN1CCN(c2ccccc2O)CC1)NC(c1ccccc1)c1ccccc1	?	8%	-1%	?	-8%	0%
CC1(C(=O)Nc2ccc(Cl)c(Cl)c2)CCN1C(=O)Cc1cccc2ccccc12 (configuration not stated)	?	·	·	?	-7%	·
CCCOc1ccc(-c2nonc2NC(=O)c2ccco2)cc1OCCC	?	9%	4%	?	·	-13%
NC(=O)CCC(NS(=O)(=O)c1ccc(Cl)cc1)C(=O)NCC1CCCCC1 (configuration not stated)	?	8%	?	?	11µM*	-4%
CSc1ccc(C(O)c2ncc(-c3ccccc3Cl)[nH]2)cc1 (configuration not stated)	?	·	·	-27%	4%	·
COC(=O)CNC(=O)COC(=O)Cc1ccc(Cl)cc1	1%	3%	-16%	17%	1%	-4%
CCC(c1nnnn1Cc1ccccc1)N(Cc1ccco1)Cc1cc2cc(OC)ccc2[nH]c1=O (configuration not stated)	16µM*	7%	-5%	21µM*	1%	-9%
O=C(COC(=O)c1ccccc1Nc1ccccc1)Nc1ccccc1	-1%	0%	0%	2%	-7%	0%
COc1cc(-c2noc(-c3ccc(NCC4CCCO4)c([N+](=O)[O-])c3)n2)cc(OC)c1OC (configuration not stated)	7.3µM*	9%	-1%	3.7µM*	·	-14%
O=C(CNC(=O)C1CCCCC1)NC1=NCCS1	26µM*	3%	-4%	?	-6%	-3%
Cc1nc(N)nc(N)c1CCCc1ccc(Cl)c(Cl)c1	10µM*	·	9%	2.6µM*	-5%	·
O=c1/c(=C\c2ccc(O)cc2)sc2nc(-c3ccccc3)c(-c3ccccc3)n12	?	·	-1%	?	-3%	-15%
CCOc1ccc(-c2nonc2NC(=O)c2oc3cc(C)c(C)cc3c2C)cc1OCC	-1%	-6%	-4%	?	·	-12%
C[C@@H](C(=O)O)c1ccc(C(=O)c2ccccc2)s1	·	7%[56.1 µM]	1%	·	·	3%[21.4 µM]
O=C(Nc1ccc(C(F)(F)F)cc1)C1CCCN1S(=O)(=O)c1cccc2cccnc12 (configuration not stated)	?	0%	-3%	23µM*	-11%	-9%
O=C(/C=C/c1cn(CC(O)CN2CCCCC2)c2ccccc12)c1ccccc1 (configuration not stated)	?	1%	-17%	?	11%	-6%

High-throughput results: PubChem BioAssay, National Center for Advancing Translational Sciences (NCATS)
